For 12 compounds, Potency results are on record in PubChem BioAssay (Tox21).

Values without a mark were called inactive. Results filed as inconclusive are left out. Calls of active or inactive are those of the source. Calls come from the whole dose curve; as a rule, active = well fitted curve in the direction sought with a large enough effect in the repeat runs; inconclusive = weak or mixed curves; inactive = no such curve, though single readings can be large; an effect the other way counts as inactive or inconclusive.

A short description of test [1]: A CellTox Green Cytotoxicity Assay to monitor cytotoxicity in HEK293 cells - 40 hour (AID 1224871). Note: nearly all actives have a fitted effect of over 45% in size. Note: potency is the fitted concentration of half-maximal effect. The procedure, abridged: (§1)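 Cells (HEK293, 600/well) and dye reagent are dispensed together. After 5 h at 37 C, 23 nL compound is pinned in. Plates stay at 37 C for 40 h with fluorescence read at 0h, 8h, 16h, 24h, 32h and 40h.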
Test [2] can be described thus: qHTS RealTime-Glo MT Cell Viability Assay in HepG2 cells - 8 hour (AID 1224873). Note: nearly all actives have a fitted effect of over 55% in size. Note: potency is the fitted concentration of half-maximal effect. The method, boiled down:
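Real-time viability: cells seeded at 600 per well together with NanoLuc and cell-permeant prosubstrate, compounds added after 5 h incubation. Luminescence tracked at 0, 8, 16, 24, 32 and 40 h of exposure.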
A general note: In qHTS, concentration-response curves come from the screen itself.

Test [3] is described as follows: A CellTox Green Cytotoxicity Assay to monitor cytotoxicity in HEK293 cells - 24 hour (AID 1224875). Note: nearly all actives have a fitted effect of over 45% in size. Note: potency is the fitted concentration of half-maximal effect. The method, boiled down:
as §1

Test [4] in a line: qHTS RealTime-Glo MT Cell Viability Assay in HepG2 cells - 32 hour (AID 1224877). Note: nearly all actives have a fitted effect of over 55% in size. The procedure, abridged:
(§2)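 Cells + NanoLuc/prosubstrate dispensed (600 cells/well) → 5 h at 37 C/5% CO2 → compounds in DMSO transferred → 40 h incubation at 37 C, luminescence read at 0, 8, 16, 24, 32, 40 h.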

Test [5] is described as follows: A CellTox Green Cytotoxicity Assay to monitor cytotoxicity in HepG2 cells - 24 hour (AID 1224878). Note: nearly all actives have a fitted effect of over 45% in size. Note: potency is the fitted concentration of half-maximal effect. The method, boiled down: (§3)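 Cells and non-lytic dye reagent are dispensed together (600 HepG2 cells/well) and incubated 5 h before DMSO compound transfer. Kinetic fluorescence is then recorded in the same wells during 40 h at 37 C.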
Test [6] in a line: A CellTox Green Cytotoxicity Assay to monitor cytotoxicity in HepG2 cells - 40 hour (AID 1224879). Note: nearly all actives have a fitted effect of over 40% in size. Note: potency is the fitted concentration of half-maximal effect. The method, boiled down: as §3
Test [7] can be described thus: qHTS RealTime-Glo MT Cell Viability Assay in HEK293 cells - 0 hour (AID 1224880). Note: top concentration of the series differs between compounds; nearly all actives have a fitted effect of over 45% in size. The method, boiled down: (§4)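 Real-time viability in HEK293: signal arises when living cells convert a prosubstrate for NanoLuc in the medium, so luminescence tracks viable cell number. Compound (23 nL, DMSO) added 5 h post-seeding; kinetic reads at 0–40 h, 37 C.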
Test [8] in a line: A CellTox Green Cytotoxicity Assay to monitor cytotoxicity in HEK293 cells - 32 hour (AID 1224881). Note: nearly all actives have a fitted effect of over 40% in size. Note: potency is the fitted concentration of half-maximal effect. The method, boiled down:
as §1

A short description of test [9]: A CellTox Green Cytotoxicity Assay to monitor cytotoxicity in HepG2 cells - 0 hour (AID 1224882). Note: nearly all actives have a fitted effect of over 35% in size. The method, boiled down: as §3
The nature of test [10]: A CellTox Green Cytotoxicity Assay to monitor cytotoxicity in HepG2 cells - 32 hour (AID 1224883). Note: nearly all actives have a fitted effect of over 50% in size. Note: potency is the fitted concentration of half-maximal effect. The method, boiled down: as §3
Test [11] is described as follows: A CellTox Green Cytotoxicity Assay to monitor cytotoxicity in HEK293 cells - 8 hour (AID 1224884). Note: nearly all actives have a fitted effect of over 35% in size. Note: potency is the fitted concentration of half-maximal effect. The method, boiled down: as §1
Test [12] can be described thus: qHTS RealTime-Glo MT Cell Viability Assay in HepG2 cells - 16 hour (AID 1224885). Note: nearly all actives have a fitted effect of over 50% in size. Note: potency is the fitted concentration of half-maximal effect. The method, boiled down: as §2
The nature of test [13]: A CellTox Green Cytotoxicity Assay to monitor cytotoxicity in HEK293 cells - 16 hour (AID 1224888). Note: nearly all actives have a fitted effect of over 35% in size. Note: potency is the fitted concentration of half-maximal effect. The method, boiled down: as §1
Test [14] in a line: A CellTox Green Cytotoxicity Assay to monitor cytotoxicity in HepG2 cells - 8 hour (AID 1224890). Note: nearly all actives have a fitted effect of over 45% in size. Note: potency is the fitted concentration of half-maximal effect. The procedure, abridged: as §3
Test [15] can be described thus: qHTS RealTime-Glo MT Cell Viability Assay in HEK293 cells - 40 hour (AID 1224874). Note: potency is the fitted concentration of half-maximal effect; nearly all actives have a fitted effect of over 50% in size. Conditions: RealTime-Glo luminescence; max response: hits give low values. The procedure, abridged:
as §4

Test [16] is described as follows: qHTS RealTime-Glo MT Cell Viability Assay in HEK293 cells - 24 hour (AID 1224886). Note: potency is the fitted concentration of half-maximal effect; nearly all actives have a fitted effect of over 50% in size. The method, boiled down:
(§5)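 Tox21 10K qHTS, HEK293, 600 cells/well, RealTime-Glo reagent co-dispensed with cells; 5 h preincubation, compound by pintool, 37 C, luminescence at 0–40 h.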

Test [17] can be described thus: qHTS RealTime-Glo MT Cell Viability Assay in HepG2 cells - 0 hour (AID 1224889). Note: nearly all actives have a fitted effect of over 50% in size. The method, boiled down: as §2
The nature of test [18]: A CellTox Green Cytotoxicity Assay to monitor cytotoxicity in HepG2 cells - 16 hour (AID 1224876). Note: nearly all actives have a fitted effect of over 45% in size. The method, boiled down:
as §3

A short description of test [19]: qHTS RealTime-Glo MT Cell Viability Assay in HEK293 cells - 16 hour (AID 1224872). The procedure, abridged:
as §5

Test [20] in a line: qHTS RealTime-Glo MT Cell Viability Assay in HEK293 cells - 8 hour (AID 1224887). The method, boiled down:
as §4

Consider `O=C(Cl)c1ccc(Cl)cc1`, for which the Potency result in test [1], in test [2], in test [3], in test [4], in test [5] and in [6] was “inactive” in each case. Further, the Potency entry in test [7], in test [8], in test [9], in test [10], in [11] and in test [12] was “inactive” in each case. The Potency entry in test [13] and in test [14] was “inactive” in each case.
`CC(C)OC(=O)C(O)(c1ccc(Cl)cc1)c1ccc(Cl)cc1`: the Potency is 49 µM (active) in test [1]; 24.5 µM (active) in [15]; 27.5 µM (active) in test [5]; 38.9 µM (active) in [6]; 54.9 µM (active) in test [8]; 27.5 µM (active) in [10]. Moreover, the Potency in test [16] is 21.9 µM (active). In addition, the Potency result in [7], in test [11] and in test [17] was “inactive” throughout.
With `O=C1NCN(c2ccccc2)C12CCN(CC1COc3ccccc3O1)CC2` (centres undefined), the Potency result in test [1], in test [3], in test [18], in test [4], in [5] and in [6] was “inactive” throughout. Besides, the Potency entry in test [8], in test [9], in [10], in [11], in test [13] and in test [17] was “inactive” throughout. In [14], the Potency entry was “inactive”.
In the case of `Clc1ccc(CSC(Cn2ccnc2)c2ccc(Cl)cc2Cl)cc1` (centres undefined), the Potency entry in test [1], in [3], in test [18], in test [5], in [6] and in [7] was “inactive” in each case. Besides, the Potency entry in [11], in test [13], in test [17] and in [14] was “inactive” in each case.
Consider `CC(=O)OC1(c2ccccc2)CCN(CCc2ccccc2)CC1`, for which the figures for the Potency in test [19], in [15] and in [16] were 25.1 µM (active), 28.2 µM (active) and 28.2 µM (active), respectively. Moreover, the Potency result in [2], in test [3], in test [18], in test [4], in test [5] and in test [7] was “inactive” each time. The Potency entry in test [8], in test [9], in [11], in [12], in test [13] and in test [17] was “inactive” throughout. The Potency result in [14] was “inactive”.
For `Nc1ccc(Cc2ccc(N)c(Cl)c2)cc1Cl`, the Potency entry in [1], in test [3], in test [18], in test [5], in [6] and in test [7] was “inactive” throughout. For the same compound, the Potency entry in [8], in test [9], in test [10], in test [11], in test [12] and in [13] was “inactive” throughout. Further, the Potency entry in test [14] was “inactive”. Moreover, the Potency in test [15] was 23.7 µM (active); in test [16] it was 26.6 µM (active); in [20], 29.9 µM (active).
As for `Cc1c(Cl)c(=O)oc2cc(OP(=O)(OCCCl)OCCCl)ccc12`, the Potency result in [1], in [3], in [4], in test [5], in test [6] and in test [7] was “inactive” in each case. Besides, the Potency result in test [8], in test [10], in test [11], in test [12], in test [13] and in test [17] was “inactive” in each case. Further, the Potency entry in [14] was “inactive”.
`c1ccc(Nc2ccc3ccccc3c2)cc1`: the Potency entry in [1], in test [3], in [18], in test [4], in [7] and in test [11] was “inactive” throughout. In addition, the Potency entry in test [13], in test [17] and in [14] was “inactive” in each case. Further, the Potency in [6] and in [10] was 48.7 µM (active) in each case.
Turning to `Oc1ccc(C2(c3ccc(O)cc3)c3ccccc3-c3ccccc32)cc1`, the Potency entry in test [1], in [3], in [7], in test [8], in test [11] and in test [13] was “inactive” throughout. Moreover, the Potency entry in [17] and in test [14] was “inactive” throughout. Moreover, the Potency in test [2] was 49 µM (active); in [5], 61.6 µM (active); in test [6] it was 61.6 µM (active); in test [12], 49 µM (active).
`C[C@]12Cc3nonc3C[C@@H]1CC[C@@H]1[C@@H]2CC[C@@]2(C)[C@H]1CC[C@]2(C)O`: the Potency in test [19], in test [15] and in [16] was 19 µM (active) throughout. In addition, the Potency entry in test [2], in [3], in test [18], in test [4], in test [5] and in [6] was “inactive” throughout. Further, the Potency result in [8], in [9], in test [10], in test [11], in [12] and in test [13] was “inactive” throughout. In addition, the Potency entry in test [17] and in [14] was “inactive” in each case.
`CC(C)Oc1cccc(NC(=O)c2ccccc2C(F)(F)F)c1`: the Potency in test [1] was 61.6 µM (active); in [3], 19.5 µM (active); in test [5], 43.6 µM (active); in test [6], 43.6 µM (active); in test [10], 43.6 µM (active); in test [11] it was 43.6 µM (active). Further, the Potency in [13] and in test [14] was 49 µM (active) throughout. Also, the Potency result in test [4], in test [7], in test [12] and in test [17] was “inactive” each time.
Turning to `C[C@@H]1O[C@@H](O[C@H]2C[C@@H](O)[C@]3(CO)[C@H]4[C@H](O)C[C@]5(C)[C@@H](C6=CC(=O)OC6)CC[C@]5(O)[C@@H]4CC[C@]3(O)C2)[C@H](O)[C@H](O)[C@H]1O`, the Potency result in test [1], in [3], in test [5], in [6], in test [8] and in test [9] was “inactive” each time. In addition, the Potency entry in [10], in test [11], in [13] and in test [14] was “inactive” in each case.
